The values that follow come from publication PMC7862700, “An all-to-all approach to the identification of sequence-specific readers for epigenetic DNA modifications on cytosine”.

Test in all cases: DAPPL (digital affinity profiling via proximity ligation, sequencing); 10 mM Tris-HCl pH 7.5, 50 mM NaCl, 1 mM DTT, 4% glycerol, room temperature, 30 min; GST-TFs on glutathione beads, 16-mer random dsDNA library, 0.1% formaldehyde crosslink after washing; high values mean tight binding
The target of one test is T1, FEV (Homo sapiens, UniProt Q99581 1-238).
T1 sequence: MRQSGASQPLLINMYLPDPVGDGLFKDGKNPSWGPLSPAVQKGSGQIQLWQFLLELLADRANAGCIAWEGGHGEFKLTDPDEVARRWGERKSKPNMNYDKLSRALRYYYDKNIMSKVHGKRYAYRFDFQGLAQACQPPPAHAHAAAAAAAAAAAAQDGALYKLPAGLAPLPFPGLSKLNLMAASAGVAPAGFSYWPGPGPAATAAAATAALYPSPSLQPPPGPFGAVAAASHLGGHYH
As to conditions: protein: recombinant; tags: N-terminal GST; dsDNA, one strand shown. The gist of the method: (§1)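 Binding signal is defined as a hexamer's read frequency for one factor over its frequency for the tag-only sample. To obtain reads, GST-fused human transcription factors were expressed in yeast, captured on glutathione beads, barcoded with DNA and pooled with that sample. Pools met 200 nmole of a 16-mer random double-stranded DNA library in Tris/NaCl/DTT/glycerol buffer for 30 min at room temperature before washing, 0.1% formaldehyde crosslinking, proximity ligation (BsaI/T4 ligase, 1 h, 37 °C), PCR and Illumina NextSeq500 sequencing.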

A further test concerns the target ETV5 (Homo sapiens, UniProt P41161 1-510). As to conditions: protein: recombinant; tags: N-terminal GST; dsDNA, one strand shown. In short, it runs like this: as §1
A further test addresses HSF1 (Homo sapiens, UniProt Q00613 1-529). To be noted: protein: recombinant; tags: N-terminal GST; chain copies: 3; dsDNA, one strand shown. In short, it runs like this: as §1
A further test deals with T2, SPIC (Homo sapiens, UniProt Q8N5J4 1-248).
T2 sequence: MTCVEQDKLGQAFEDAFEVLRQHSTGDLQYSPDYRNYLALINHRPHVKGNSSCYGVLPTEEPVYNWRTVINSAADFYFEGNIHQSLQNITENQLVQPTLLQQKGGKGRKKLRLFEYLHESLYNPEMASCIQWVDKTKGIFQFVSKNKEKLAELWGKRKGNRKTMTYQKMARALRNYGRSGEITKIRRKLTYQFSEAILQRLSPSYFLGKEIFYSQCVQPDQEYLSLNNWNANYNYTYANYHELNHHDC
As to conditions: protein: recombinant; tags: N-terminal GST; dsDNA, one strand shown. The gist of the method:
as §1

A further test deals with ELF4 (Homo sapiens, UniProt Q99607 1-663). To be noted: protein: recombinant; tags: N-terminal GST; dsDNA, one strand shown. In short, it runs like this:
as §1

The target of a further test is T3, ELK4 (Homo sapiens, UniProt P28324-2 1-405).
T3 sequence: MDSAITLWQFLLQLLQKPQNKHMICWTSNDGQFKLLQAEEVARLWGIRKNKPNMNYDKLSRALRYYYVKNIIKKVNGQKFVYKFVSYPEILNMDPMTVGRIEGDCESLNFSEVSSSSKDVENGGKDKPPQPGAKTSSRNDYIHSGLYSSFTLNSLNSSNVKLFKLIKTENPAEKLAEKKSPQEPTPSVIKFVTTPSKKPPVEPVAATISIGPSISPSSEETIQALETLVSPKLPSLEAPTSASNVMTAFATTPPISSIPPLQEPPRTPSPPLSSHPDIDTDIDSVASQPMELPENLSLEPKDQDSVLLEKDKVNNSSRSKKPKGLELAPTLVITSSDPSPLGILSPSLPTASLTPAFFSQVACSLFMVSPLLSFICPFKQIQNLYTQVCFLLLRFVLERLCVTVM
As to conditions: protein: recombinant; tags: N-terminal GST; dsDNA, one strand shown. The gist of the method: as §1

Another test has as its target T4, ETV2 (Homo sapiens, UniProt O00321 1-342).
T4 sequence: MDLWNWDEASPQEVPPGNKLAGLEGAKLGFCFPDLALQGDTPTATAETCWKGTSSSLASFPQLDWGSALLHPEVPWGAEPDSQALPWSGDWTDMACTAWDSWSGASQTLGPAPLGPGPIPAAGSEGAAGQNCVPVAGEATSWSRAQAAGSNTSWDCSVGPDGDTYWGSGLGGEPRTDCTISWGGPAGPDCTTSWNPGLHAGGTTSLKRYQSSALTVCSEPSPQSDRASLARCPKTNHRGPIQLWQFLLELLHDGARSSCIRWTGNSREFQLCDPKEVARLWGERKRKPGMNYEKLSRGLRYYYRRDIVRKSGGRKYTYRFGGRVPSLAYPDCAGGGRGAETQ
To be noted: protein: recombinant; tags: N-terminal GST; dsDNA, one strand shown. The gist of the method: as §1

In the next test the target is T5, ELF3 (Homo sapiens, UniProt P78545 1-371).
T5 sequence: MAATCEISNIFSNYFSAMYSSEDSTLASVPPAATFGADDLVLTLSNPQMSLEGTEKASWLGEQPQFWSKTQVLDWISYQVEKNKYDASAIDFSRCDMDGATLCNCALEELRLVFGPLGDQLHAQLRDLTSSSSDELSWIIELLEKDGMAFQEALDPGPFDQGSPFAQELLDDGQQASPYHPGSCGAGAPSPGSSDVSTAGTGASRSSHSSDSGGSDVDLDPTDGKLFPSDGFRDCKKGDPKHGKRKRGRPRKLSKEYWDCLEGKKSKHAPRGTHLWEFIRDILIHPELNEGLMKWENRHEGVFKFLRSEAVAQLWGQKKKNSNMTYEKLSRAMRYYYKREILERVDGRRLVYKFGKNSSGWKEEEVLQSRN
As to conditions: protein: recombinant; tags: N-terminal GST; dsDNA, one strand shown. In short, it runs like this:
as §1

A further test deals with CRX (Homo sapiens, UniProt O43186 1-299). As to conditions: protein: recombinant; tags: N-terminal GST; dsDNA, one strand shown. The gist of the method:
as §1

For the next test, the target named is ETV1 (Homo sapiens, UniProt P50549 1-477). As to conditions: protein: recombinant; tags: N-terminal GST; dsDNA, one strand shown. The gist of the method:
as §1

The next test deals with T6, ERF (Homo sapiens, UniProt P50548 1-548).
T6 sequence: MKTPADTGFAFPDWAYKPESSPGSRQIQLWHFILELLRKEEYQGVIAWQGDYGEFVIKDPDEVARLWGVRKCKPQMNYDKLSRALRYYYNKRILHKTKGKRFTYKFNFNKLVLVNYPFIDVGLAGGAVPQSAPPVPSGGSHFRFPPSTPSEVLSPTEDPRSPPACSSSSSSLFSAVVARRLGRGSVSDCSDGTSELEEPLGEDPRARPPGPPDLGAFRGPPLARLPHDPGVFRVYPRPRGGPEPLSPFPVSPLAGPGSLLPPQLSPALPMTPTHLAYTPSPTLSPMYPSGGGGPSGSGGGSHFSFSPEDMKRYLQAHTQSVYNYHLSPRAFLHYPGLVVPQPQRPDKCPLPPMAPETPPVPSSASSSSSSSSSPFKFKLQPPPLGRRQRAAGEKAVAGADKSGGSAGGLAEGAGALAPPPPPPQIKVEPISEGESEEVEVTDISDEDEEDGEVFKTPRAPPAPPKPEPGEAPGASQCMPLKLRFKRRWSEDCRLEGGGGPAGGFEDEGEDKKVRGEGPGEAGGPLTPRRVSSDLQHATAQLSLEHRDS
To be noted: protein: recombinant; tags: N-terminal GST; dsDNA, one strand shown. In short, it runs like this: as §1

Another test concerns the target T7, ETV3L (Homo sapiens, UniProt Q6ZN32 1-361).
T7 sequence: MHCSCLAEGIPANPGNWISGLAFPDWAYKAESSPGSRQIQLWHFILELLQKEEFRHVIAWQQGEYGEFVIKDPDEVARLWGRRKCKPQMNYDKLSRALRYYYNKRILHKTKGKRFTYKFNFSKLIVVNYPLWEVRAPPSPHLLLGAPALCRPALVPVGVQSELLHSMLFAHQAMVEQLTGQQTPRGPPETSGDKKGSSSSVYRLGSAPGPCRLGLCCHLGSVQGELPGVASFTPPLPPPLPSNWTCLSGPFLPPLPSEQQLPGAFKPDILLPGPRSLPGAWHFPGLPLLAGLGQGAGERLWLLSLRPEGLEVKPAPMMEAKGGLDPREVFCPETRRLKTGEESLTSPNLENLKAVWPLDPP
To be noted: protein: recombinant; tags: N-terminal GST; dsDNA, one strand shown. In short, it runs like this: as §1

The target of another test is T8, ETS2 (Homo sapiens, UniProt P15036 1-469).
T8 sequence: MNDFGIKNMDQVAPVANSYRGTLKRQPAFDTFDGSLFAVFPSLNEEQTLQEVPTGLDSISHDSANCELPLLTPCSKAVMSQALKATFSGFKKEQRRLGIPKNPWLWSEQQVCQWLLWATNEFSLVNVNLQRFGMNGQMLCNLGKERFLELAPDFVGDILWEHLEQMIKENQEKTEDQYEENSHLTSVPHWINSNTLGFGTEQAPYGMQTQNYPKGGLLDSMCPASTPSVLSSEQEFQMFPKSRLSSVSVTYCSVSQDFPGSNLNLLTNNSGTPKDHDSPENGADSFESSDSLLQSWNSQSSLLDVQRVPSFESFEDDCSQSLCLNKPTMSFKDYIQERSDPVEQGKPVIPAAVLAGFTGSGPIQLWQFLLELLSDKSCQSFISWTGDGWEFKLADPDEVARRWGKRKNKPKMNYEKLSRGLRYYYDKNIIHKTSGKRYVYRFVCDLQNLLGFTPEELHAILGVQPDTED
As to conditions: protein: recombinant; tags: N-terminal GST; dsDNA, one strand shown. In short, it runs like this:
as §1

Another test concerns the target T9, SPDEF (Homo sapiens, UniProt O95238 1-335).
T9 sequence: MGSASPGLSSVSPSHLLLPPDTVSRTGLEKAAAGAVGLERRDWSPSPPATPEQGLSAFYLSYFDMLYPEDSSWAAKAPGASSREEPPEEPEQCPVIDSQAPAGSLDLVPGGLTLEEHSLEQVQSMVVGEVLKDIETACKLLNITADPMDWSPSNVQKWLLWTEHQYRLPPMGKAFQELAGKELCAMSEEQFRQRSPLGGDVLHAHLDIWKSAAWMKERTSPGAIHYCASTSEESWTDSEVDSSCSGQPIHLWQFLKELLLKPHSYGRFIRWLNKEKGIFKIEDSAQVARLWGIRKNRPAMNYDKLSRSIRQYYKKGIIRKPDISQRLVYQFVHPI
To be noted: protein: recombinant; tags: N-terminal GST; dsDNA, one strand shown. In short, it runs like this:
as §1

The next test addresses T10, ETV7 (Homo sapiens, UniProt Q9Y603 1-341).
T10 sequence: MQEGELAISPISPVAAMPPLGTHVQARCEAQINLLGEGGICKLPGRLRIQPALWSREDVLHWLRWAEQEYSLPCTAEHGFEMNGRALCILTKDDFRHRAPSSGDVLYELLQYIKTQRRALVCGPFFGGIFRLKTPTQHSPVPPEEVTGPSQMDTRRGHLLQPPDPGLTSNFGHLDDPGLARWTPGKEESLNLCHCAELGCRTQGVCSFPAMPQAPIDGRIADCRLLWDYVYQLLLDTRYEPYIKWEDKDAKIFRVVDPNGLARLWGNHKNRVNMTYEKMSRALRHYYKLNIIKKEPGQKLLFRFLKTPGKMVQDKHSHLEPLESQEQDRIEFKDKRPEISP
To be noted: protein: recombinant; tags: N-terminal GST; dsDNA, one strand shown. In short, it runs like this: as §1

A further test has as its target T11, ELF5 (Homo sapiens, UniProt Q9UKW6-2 1-255).
T11 sequence: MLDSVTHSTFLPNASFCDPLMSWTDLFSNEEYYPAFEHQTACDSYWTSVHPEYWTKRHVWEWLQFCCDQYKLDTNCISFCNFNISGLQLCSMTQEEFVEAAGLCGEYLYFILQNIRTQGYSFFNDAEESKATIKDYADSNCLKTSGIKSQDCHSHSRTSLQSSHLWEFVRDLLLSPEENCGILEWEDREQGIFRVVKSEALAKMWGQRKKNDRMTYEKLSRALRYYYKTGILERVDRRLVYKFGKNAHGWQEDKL
As to conditions: protein: recombinant; tags: N-terminal GST; dsDNA, one strand shown. In short, it runs like this: as §1

In another test the target is T12, ETV3 (Homo sapiens, UniProt P41162-2 1-143).
T12 sequence: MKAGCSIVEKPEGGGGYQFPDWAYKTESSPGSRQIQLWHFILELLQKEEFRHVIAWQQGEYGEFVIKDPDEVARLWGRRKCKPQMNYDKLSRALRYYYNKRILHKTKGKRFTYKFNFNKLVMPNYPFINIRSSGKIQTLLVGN
As to conditions: protein: recombinant; tags: N-terminal GST; dsDNA, one strand shown. The gist of the method:
as §1

For the next test, the target named is ETV6 (Homo sapiens, UniProt P41212 1-452). As to conditions: protein: recombinant; tags: N-terminal GST; dsDNA, one strand shown. The gist of the method: as §1
ETV6, sequence (P41212 whole entry): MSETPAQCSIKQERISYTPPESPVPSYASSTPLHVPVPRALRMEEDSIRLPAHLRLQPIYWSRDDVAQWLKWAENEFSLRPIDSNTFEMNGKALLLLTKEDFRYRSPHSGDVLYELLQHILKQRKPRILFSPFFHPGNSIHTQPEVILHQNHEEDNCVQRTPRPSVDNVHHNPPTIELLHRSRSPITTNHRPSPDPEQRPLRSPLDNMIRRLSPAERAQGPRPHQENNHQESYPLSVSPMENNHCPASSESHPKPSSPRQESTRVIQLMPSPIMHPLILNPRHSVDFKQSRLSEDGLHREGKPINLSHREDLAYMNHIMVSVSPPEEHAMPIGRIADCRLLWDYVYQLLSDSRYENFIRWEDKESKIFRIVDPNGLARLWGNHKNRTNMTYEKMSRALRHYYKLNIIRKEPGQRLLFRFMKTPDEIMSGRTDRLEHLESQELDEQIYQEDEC

HSF1, sequence (Q00613 whole entry): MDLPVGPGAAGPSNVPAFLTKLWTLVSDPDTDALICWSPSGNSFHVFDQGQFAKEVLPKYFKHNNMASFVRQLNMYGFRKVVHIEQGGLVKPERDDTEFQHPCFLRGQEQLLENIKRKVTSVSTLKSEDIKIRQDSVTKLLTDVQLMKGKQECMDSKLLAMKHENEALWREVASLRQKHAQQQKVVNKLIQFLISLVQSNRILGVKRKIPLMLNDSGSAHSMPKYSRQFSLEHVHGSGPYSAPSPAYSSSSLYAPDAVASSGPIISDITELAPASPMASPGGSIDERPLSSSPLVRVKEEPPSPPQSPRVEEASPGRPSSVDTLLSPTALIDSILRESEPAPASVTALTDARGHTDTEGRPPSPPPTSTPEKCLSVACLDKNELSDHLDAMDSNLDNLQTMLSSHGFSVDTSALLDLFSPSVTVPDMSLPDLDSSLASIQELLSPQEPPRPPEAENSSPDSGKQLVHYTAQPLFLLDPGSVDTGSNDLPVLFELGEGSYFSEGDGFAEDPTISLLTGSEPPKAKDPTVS
ETV1, sequence (P50549 whole entry): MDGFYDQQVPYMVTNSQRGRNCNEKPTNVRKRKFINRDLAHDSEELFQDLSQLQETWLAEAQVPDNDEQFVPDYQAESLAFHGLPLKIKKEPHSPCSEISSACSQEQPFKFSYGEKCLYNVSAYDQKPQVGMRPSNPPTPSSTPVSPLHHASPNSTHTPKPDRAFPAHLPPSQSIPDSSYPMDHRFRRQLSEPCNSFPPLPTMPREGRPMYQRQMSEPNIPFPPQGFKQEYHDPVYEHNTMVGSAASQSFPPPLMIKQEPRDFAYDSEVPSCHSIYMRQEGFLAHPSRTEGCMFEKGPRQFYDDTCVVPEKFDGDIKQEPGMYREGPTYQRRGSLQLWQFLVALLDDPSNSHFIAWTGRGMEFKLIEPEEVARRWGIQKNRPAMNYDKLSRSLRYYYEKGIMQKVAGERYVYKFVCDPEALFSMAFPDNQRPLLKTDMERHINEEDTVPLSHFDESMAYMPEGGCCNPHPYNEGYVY
ETV5, sequence (P41161 whole entry): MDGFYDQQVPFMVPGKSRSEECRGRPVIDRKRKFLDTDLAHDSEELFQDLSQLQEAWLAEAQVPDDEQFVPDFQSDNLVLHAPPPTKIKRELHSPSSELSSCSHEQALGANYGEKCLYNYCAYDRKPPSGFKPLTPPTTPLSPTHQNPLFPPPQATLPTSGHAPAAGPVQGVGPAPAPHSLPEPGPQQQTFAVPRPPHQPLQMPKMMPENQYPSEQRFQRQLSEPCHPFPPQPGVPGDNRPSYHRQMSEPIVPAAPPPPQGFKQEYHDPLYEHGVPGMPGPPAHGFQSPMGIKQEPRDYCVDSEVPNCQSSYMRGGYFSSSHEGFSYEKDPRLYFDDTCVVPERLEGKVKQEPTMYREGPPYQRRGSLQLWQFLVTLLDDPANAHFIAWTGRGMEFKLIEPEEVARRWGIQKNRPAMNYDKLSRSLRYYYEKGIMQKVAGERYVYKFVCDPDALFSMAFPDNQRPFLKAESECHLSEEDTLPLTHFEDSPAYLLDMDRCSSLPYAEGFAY
CRX, sequence (O43186 whole entry): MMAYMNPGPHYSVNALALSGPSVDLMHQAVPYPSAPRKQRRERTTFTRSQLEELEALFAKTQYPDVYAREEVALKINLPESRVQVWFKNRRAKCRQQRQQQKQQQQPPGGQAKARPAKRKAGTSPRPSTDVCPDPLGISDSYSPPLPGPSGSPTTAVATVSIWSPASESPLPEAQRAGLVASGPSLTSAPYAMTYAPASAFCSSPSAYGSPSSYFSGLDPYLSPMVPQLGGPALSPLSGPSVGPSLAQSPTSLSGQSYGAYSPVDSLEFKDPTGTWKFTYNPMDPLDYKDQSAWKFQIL
ELF4, sequence (Q99607 whole entry): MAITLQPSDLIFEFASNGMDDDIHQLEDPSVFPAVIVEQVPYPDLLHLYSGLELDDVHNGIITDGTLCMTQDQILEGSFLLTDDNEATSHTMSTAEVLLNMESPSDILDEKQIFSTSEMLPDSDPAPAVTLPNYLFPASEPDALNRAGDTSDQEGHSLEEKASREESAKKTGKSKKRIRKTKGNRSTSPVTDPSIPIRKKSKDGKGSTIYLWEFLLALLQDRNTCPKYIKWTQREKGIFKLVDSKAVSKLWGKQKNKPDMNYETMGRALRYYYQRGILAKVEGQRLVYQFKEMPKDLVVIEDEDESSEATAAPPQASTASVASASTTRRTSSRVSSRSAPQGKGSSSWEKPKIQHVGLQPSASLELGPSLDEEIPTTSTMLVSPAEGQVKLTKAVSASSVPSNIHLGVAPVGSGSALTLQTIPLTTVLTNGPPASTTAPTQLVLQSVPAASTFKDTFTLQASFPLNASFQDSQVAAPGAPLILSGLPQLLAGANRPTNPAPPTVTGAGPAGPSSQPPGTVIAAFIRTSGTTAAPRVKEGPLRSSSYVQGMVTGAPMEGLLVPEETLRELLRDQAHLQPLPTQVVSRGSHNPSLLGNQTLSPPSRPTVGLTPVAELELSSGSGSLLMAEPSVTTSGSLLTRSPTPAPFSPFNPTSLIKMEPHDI

Turning to TTTTAT, the binding signal in the test with FEV is 1.32 fold enrichment (6-mer frequency, TF over GST control); in the test with ETV5 it was 1.26 fold enrichment (6-mer frequency, TF over GST control); in the test with HSF1 it was 1.46 fold enrichment (6-mer frequency, TF over GST control); in the test with SPIC it was 1.39 fold enrichment (6-mer frequency, TF over GST control); with ELF4 it was 1.4 fold enrichment (6-mer frequency, TF over GST control); in the test with ELK4, 1.26 fold enrichment (6-mer frequency, TF over GST control). Moreover, the binding signal is 1.36 fold enrichment (6-mer frequency, TF over GST control) with ETV2; 1.32 fold enrichment (6-mer frequency, TF over GST control) in the test with ELF3; 1.77 fold enrichment (6-mer frequency, TF over GST control) in the test with CRX; 1.3 fold enrichment (6-mer frequency, TF over GST control) in the test with ETV1; 1.17 fold enrichment (6-mer frequency, TF over GST control) with ERF; 1.39 fold enrichment (6-mer frequency, TF over GST control) in the test with ETV3L. The binding signal was 1.23 fold enrichment (6-mer frequency, TF over GST control) with ETS2; 1.22 fold enrichment (6-mer frequency, TF over GST control) in the test with SPDEF; 1.34 fold enrichment (6-mer frequency, TF over GST control) with ETV7; 1.3 fold enrichment (6-mer frequency, TF over GST control) with ELF5; 1.45 fold enrichment (6-mer frequency, TF over GST control) in the test with ETV3; 1.36 fold enrichment (6-mer frequency, TF over GST control) with ETV6.
